Consider twelve sequences from publication PMC5700166.

What all share (test): protein-binding microarray (PBM); PBM: ~300 nM protein, 6 mM HEPES pH 7.8, 80 mM KCl, 0.5 mM EDTA, 0.5 mM EGTA, 6% glycerol, 35 ng/ul poly-dIdC, 1% milk, 1 h, room temperature; Ap Aiptasia and Nv Nematostella (sea anemones) / Co Capsaspora / Aq Amphimedon (sponge) / Dm Drosophila / Hu human; RHD is the Rel homology domain; high values mean tight binding
Conditions in all cases: dsDNA, one strand shown

For one test, the target named is T1, GST-Ap-NF-kB RHD (Exaiptasia pallida (Aiptasia), UniProt A0A913YAJ5 2-422).
T1 sequence: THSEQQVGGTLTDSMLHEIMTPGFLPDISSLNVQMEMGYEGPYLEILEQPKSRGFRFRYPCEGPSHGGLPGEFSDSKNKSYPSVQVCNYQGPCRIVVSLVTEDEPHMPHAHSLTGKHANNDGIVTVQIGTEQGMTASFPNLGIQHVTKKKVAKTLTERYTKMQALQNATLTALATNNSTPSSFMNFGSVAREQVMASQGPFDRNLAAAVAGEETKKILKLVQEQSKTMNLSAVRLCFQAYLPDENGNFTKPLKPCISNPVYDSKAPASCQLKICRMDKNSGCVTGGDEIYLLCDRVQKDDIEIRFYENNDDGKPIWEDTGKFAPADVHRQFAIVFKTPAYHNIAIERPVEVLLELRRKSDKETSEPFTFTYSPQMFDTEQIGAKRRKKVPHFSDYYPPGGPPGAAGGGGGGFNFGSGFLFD

The target in test [1] is T2, GST-Nv-NF-kB (Cys allele) (Nematostella vectensis, UniProt E5G601 2-411).
T2 sequence: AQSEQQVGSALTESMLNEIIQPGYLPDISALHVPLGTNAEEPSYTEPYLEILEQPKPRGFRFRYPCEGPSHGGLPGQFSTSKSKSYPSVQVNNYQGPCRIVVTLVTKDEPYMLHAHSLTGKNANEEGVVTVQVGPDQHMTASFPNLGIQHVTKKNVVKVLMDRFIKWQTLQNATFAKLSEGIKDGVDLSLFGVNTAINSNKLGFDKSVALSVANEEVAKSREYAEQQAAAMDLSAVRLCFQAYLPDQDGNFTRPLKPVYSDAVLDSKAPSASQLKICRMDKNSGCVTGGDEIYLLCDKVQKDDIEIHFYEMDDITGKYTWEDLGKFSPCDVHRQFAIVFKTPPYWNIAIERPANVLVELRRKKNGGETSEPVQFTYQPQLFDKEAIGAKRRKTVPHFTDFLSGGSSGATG

Test [2] deals with T3, GST-Nv-NF-kB (Ser allele) (Nematostella vectensis, UniProt A7UNT2 2-411).
T3 sequence: T2 sequence with Q21R, C66S, S207N, E215Q, V217A, E225K, A268E, D399E

In another test the target is T4, GST-Co-NF-kB (Capsaspora owczarzaki, UniProt F1ARL5 200-546).
T4 sequence: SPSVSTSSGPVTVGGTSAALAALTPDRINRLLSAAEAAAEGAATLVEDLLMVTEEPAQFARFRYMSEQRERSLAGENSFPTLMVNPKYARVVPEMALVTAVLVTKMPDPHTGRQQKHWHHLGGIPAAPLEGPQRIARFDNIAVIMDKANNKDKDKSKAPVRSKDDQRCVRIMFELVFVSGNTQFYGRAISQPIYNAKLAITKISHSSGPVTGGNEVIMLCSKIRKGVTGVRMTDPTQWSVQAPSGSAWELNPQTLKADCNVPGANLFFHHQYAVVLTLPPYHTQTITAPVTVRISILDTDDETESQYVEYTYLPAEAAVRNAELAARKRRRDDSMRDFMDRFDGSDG

The next test deals with T5, GST-Dm-Relish (Drosophila melanogaster, UniProt Q94527 99-473).
T5 sequence: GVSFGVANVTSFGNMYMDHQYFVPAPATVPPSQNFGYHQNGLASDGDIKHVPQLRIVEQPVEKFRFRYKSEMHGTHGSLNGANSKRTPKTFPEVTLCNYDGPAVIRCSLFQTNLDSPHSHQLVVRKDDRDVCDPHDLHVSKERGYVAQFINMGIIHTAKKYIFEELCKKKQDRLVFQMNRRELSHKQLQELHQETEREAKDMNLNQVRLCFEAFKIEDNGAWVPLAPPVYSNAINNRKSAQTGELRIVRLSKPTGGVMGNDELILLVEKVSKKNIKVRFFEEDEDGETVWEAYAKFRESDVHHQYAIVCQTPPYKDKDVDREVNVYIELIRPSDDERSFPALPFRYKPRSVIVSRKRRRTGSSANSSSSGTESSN

For a further test, the target named is T6, GST-Aq-NF-kB (Amphimedon queenslandica, UniProt A9Y5G7 2-389).
T6 sequence: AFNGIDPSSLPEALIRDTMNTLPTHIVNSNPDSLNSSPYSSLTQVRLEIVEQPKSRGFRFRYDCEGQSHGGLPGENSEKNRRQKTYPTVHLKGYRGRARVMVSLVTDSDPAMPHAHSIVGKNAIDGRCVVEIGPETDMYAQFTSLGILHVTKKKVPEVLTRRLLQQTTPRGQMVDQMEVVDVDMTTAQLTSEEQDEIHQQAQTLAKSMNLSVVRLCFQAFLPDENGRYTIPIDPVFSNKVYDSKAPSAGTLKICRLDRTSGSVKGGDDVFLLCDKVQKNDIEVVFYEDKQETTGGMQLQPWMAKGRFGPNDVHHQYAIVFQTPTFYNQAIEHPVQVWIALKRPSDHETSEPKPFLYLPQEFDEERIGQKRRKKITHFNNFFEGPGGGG

The target in another test is GST-Hu-p50 (Homo sapiens, UniProt P19838 7-356).

Changes are numbered by the printed parent chain.

GST-Hu-p50, sequence (P19838 7-356): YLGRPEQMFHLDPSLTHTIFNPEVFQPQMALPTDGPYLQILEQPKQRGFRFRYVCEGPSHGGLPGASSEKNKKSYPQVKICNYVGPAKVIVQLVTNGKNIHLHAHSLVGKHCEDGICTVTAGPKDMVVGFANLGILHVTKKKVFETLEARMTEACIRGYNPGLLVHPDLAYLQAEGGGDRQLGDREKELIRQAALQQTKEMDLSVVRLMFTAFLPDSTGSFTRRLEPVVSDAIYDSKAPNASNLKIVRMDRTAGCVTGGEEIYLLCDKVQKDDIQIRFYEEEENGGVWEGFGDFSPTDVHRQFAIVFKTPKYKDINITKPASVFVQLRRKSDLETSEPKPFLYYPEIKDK

“CCGATTAACATCAGGGGAAACACTGATGTTAATCGGGTCTTGATTCGCTTGACGCTGCTG”: the binding signal was 6.4 z-score in the test with GST-Ap-NF-kB RHD; 8.15 z-score in test [1]; 9.65 z-score in test [2]; 7.63 z-score with GST-Co-NF-kB; 9.02 z-score with GST-Dm-Relish; 7 z-score in the test with GST-Aq-NF-kB. This sequence also had a binding signal with GST-Hu-p50 of 6.08 z-score.

For “CCGATTAACATCAAAAAATACCCTGATGTTAATCGGGTCTTGATTCGCTTGACGCTGCTG”, the binding signal with GST-Ap-NF-kB RHD worked out at 6.17 z-score; in test [1], 9.78 z-score; in test [2], 8.7 z-score; in the test with GST-Co-NF-kB, 3.1 z-score; with GST-Dm-Relish, 8.93 z-score; with GST-Aq-NF-kB it was 8.03 z-score. The binding signal with GST-Hu-p50 was 6.73 z-score.

In the case of “CCGATTAACATCAGGGGGCTTTATGATGTTAATCGGGTCTTGATTCGCTTGACGCTGCTG”, the binding signal was found to be 5.16 z-score in the test with GST-Ap-NF-kB RHD; 5.53 z-score in test [1]; 4.34 z-score in test [2]; 1.85 z-score with GST-Co-NF-kB; 6.23 z-score with GST-Dm-Relish; 5.44 z-score with GST-Aq-NF-kB. In the test with GST-Hu-p50, this sequence yielded a binding signal of 5.71 z-score.

Consider “CCGATTAACATCAGGATTCCCCCTGATGTTAATCGGGTCTTGATTCGCTTGACGCTGCTG”, for which the binding signal in the test with GST-Ap-NF-kB RHD was 11.3 z-score; in test [1], 10.5 z-score; in test [2], 9.81 z-score; with GST-Co-NF-kB it was 8.01 z-score; with GST-Dm-Relish, 10.2 z-score; with GST-Aq-NF-kB, 8.67 z-score. In the test with GST-Hu-p50, the binding signal amounted to 7.26 z-score.

As for “CCGATTAACATCAGGGAAATACCTGATGTTAATCGGGTCTTGATTCGCTTGACGCTGCTG”, the binding signal with GST-Ap-NF-kB RHD is 6 z-score; in test [1] it was 8.81 z-score; in test [2], 6.78 z-score; in the test with GST-Co-NF-kB, 3.06 z-score; in the test with GST-Dm-Relish, 8.42 z-score; in the test with GST-Aq-NF-kB, 9.82 z-score. The same sequence returned a binding signal with GST-Hu-p50 of 5.57 z-score.

As for “CCGATTAACATCAGGAATATCCCTGATGTTAATCGGGTCTTGATTCGCTTGACGCTGCTG”, the binding signal came to 2.84 z-score with GST-Ap-NF-kB RHD; 3.66 z-score in test [1]; 2.12 z-score in test [2]; 1.54 z-score in the test with GST-Co-NF-kB; 2.78 z-score in the test with GST-Dm-Relish; 6.03 z-score with GST-Aq-NF-kB. Further, in the test with GST-Hu-p50, the binding signal is 3.26 z-score.

As to “CCGATTAACATCAGGGAGGGAAATGATGTTAATCGGGTCTTGATTCGCTTGACGCTGCTG”, the binding signal was determined as 2.6 z-score in the test with GST-Ap-NF-kB RHD; 4.76 z-score in test [1]; 3.78 z-score in test [2]; 3.79 z-score in the test with GST-Co-NF-kB; 1.23 z-score in the test with GST-Dm-Relish; 3.72 z-score in the test with GST-Aq-NF-kB. The sequence also yielded a binding signal in the test with GST-Hu-p50 of 2.8 z-score.

As for “CCGATTAACATCAAGGGGGTTTATGATGTTAATCGGGTCTTGATTCGCTTGACGCTGCTG”, the binding signal was determined as 7.31 z-score in the test with GST-Ap-NF-kB RHD; 6.46 z-score in test [1]; 7.73 z-score in test [2]; 2.54 z-score in the test with GST-Co-NF-kB; 8.75 z-score with GST-Dm-Relish; 6.24 z-score in the test with GST-Aq-NF-kB. In the test with GST-Hu-p50, this sequence displayed a binding signal of 7.21 z-score.

As for “CCGATTAACATCAGTAAATCCCATGATGTTAATCGGGTCTTGATTCGCTTGACGCTGCTG”, the binding signal with GST-Ap-NF-kB RHD turned out to be 1.49 z-score; in test [1], 1.09 z-score; in test [2] it was 1.18 z-score; with GST-Co-NF-kB, 1.48 z-score; in the test with GST-Dm-Relish it was 7.4 z-score; in the test with GST-Aq-NF-kB it was 2.3 z-score. This sequence gave a binding signal with GST-Hu-p50 of 1.94 z-score.

Turning to “CCGATTAACATCAAGGGGAAAATTGATGTTAATCGGGTCTTGATTCGCTTGACGCTGCTG”, the binding signal with GST-Ap-NF-kB RHD worked out at 7.28 z-score; in test [1], 8.8 z-score; in test [2] it was 11.5 z-score; with GST-Co-NF-kB, 8.77 z-score; with GST-Dm-Relish, 4.19 z-score; with GST-Aq-NF-kB it was 7.23 z-score. The same sequence returned a binding signal in the test with GST-Hu-p50 of 6.72 z-score.

Regarding “CCGATTAACATCAGGGGGGTACCTGATGTTAATCGGGTCTTGATTCGCTTGACGCTGCTG”, the binding signal was found to be 5.8 z-score with GST-Ap-NF-kB RHD; 3.31 z-score in test [1]; 3.85 z-score in test [2]; 4.86 z-score with GST-Co-NF-kB; 5.81 z-score in the test with GST-Dm-Relish; 5.74 z-score in the test with GST-Aq-NF-kB. The sequence further yielded a binding signal in the test with GST-Hu-p50 of 4.26 z-score.

As to “CCGATTAACATCAAAGTCCCCCTTGATGTTAATCGGGTCTTGATTCGCTTGACGCTGCTG”, the binding signal with GST-Ap-NF-kB RHD is 7 z-score; in test [1] it was 6.84 z-score; in test [2], 6.92 z-score; with GST-Co-NF-kB it was 4.36 z-score; with GST-Dm-Relish, 8.18 z-score; with GST-Aq-NF-kB it was 6.66 z-score. This sequence yielded a binding signal in the test with GST-Hu-p50 of 6.67 z-score.
